Assay outcomes as filed in PubChem BioAssay.
dFosB activator: activators of mouse delta FosB homodimer; P13346; purified delta FosB, TAMRA-CDK5 oligo fluorescence polarization; percent of positive-control signal above neutral wells; activation, % at 25 µM; 0.99% of 340,000 active; AID 493131;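 active = mean activation above about 17%, with every replicate also reaching it, limit read from the data, passing the limit was not always enough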
Target sequence (P13346 whole entry, looked up): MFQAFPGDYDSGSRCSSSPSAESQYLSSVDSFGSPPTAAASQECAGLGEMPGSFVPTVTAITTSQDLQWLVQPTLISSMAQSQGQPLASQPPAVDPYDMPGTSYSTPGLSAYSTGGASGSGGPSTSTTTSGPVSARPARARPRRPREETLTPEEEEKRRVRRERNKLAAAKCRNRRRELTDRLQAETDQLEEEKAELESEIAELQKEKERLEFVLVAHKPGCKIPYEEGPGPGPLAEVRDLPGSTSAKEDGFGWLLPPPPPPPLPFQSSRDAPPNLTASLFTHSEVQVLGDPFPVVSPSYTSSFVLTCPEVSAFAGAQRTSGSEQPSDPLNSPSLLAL
EBNA-1 inh: blocks EBNA-1 binding to DNA. EBNA-1 DNA binding, fluorescence polarization. inhibition, % at 14.8 µM. 0.34% of 300,000 active; in the data active = inhibition above about 28%
NALP3 yeast inh: blocks the NALP3 inflammasome reconstituted in yeast. Yeast reconstituted NLRP3/ASC/caspase-1, beta-gal luminescence, 24 h. inhibition, % at 10 µM. 0.39% of 330,000 active;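 active = inhibition of 50% or more; inactive = inhibition below 50%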;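 note: plate controls were induced DMSO wells for no effect and uninduced yeast grown without galactose for full effect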
NALP1 inh: inhibitors of NALP1 inflammasome in yeast; inhibition, % at 10 µM; S. cerevisiae NALP1/ASC/caspase-1 growth, X-gal OD620, 72 h; AID 2071; 0.61% of 280,000 active; in the data active = inhibition mostly above about 24%, no sharp cut-off; inactive = mostly below about 32%
ZTA counter: blocks Epstein-Barr virus ZTA, an EBNA-1 counter-screen. 0.15% of 320,000 active. ZTA-DNA binding, fluorescence polarization. P03206. inhibition, % at 11 µM; in the data active = inhibition above about 33%
Target sequence (P03206 whole entry, looked up): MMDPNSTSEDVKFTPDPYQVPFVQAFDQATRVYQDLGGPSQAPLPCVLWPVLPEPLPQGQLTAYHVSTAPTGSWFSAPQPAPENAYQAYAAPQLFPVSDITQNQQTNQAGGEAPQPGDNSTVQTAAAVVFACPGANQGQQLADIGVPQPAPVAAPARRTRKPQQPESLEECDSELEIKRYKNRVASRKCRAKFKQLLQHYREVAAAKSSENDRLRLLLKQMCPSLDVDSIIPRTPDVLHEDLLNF
PolyA inhibitor: yeast polyadenylation inhibition; activity score, % at 12 µM; 0.02% of 300,000 active; S. cerevisiae SKY197-pL101 polyadenylation reporter, beta-gal luminescence; efflux-impaired pdr1/pdr3 knockout yeast; score 100 = 6 SD above DMSO;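 active = lowest replicate activity score at least 50, where 100 means six control SD above control mean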;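 note: yeast exposed to compound for 9 h at 30 °C; higher score means more reporter readthrough which indicates perturbed polyadenylation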
Zta DNA confirm: confirmation of Epstein-Barr virus ZTA DNA binding inhibitors; shares compounds with ZTA counter; Zta-ZRE DNA binding, fluorescence polarization; inhibition, % at 11.1 µM; 30% of 320 active; AID 2361;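 active = mean inhibition across triplicate runs above the hit threshold derived for the original primary screen, cut at about 33% in these data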;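 note: 0% = Zta with DMSO and 100% = wells lacking Zta protein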
EBNA1 counter: counter-screen for ZTA inhibitors: EBNA-1 DNA binding inhibition | inhibition, % at 14.8 µM | 320 tested, under 10 active | shares compounds with ZTA counter | fluorescence polarization; call rule not given here
NALP3 confirm: NALP3 inhibition confirmation in yeast | shares compounds with NALP3 yeast inh | yeast expressing human NALP3, luminescence | inhibition, % at 10 µM | 81% of 1,300 active; in the data active = inhibition above about 48%
Casp1-ASC yeast: caspase-1-ASC yeast counter-screen hit; yeast expressing Caspase-1-ASC, luminescence counter screen; AID 488784; shares compounds with NALP3 yeast inh; 66% of 1,000 active; inhibition, % at 10 µM
NALP3 yeast rt: confirmation retest of NALP3 inhibitors in yeast | shares compounds with NALP3 yeast inh | yeast expressing human NALP3, luminescence read-out | inhibition, % at 10 µM | 53% of 1,000 active | AID 488794
Numbers without * were called inactive. The list is not random: actives were taken first. Their share in the collection is about 2.2%. Cut-off read from the data, not from the text of the source, unless noted: active = inhibition above about 50%; inactive = the rest.

For O=C1CC=C2C3CC4N(CCC45c4ccccc4N1C25)CC3=CCO (stereo unspecified) the results were dFosB activator 2.
`O=C1c2ccccc2C(=O)N1Cc1nc2ccccc2c(=O)n1-c1ccc(Br)cn1` gave dFosB activator 2, EBNA-1 inh -7, NALP3 yeast inh 61*, NALP1 inh 38, ZTA counter -3, PolyA inhibitor 2, NALP3 confirm 74*, Casp1-ASC yeast 35 and NALP3 yeast rt 34.
Screening O=S(=O)(O)C(=Cc1ccccc1)c1ccccc1 (tested in a mixture with another compound) returned dFosB activator 6.
For CN1[C@@H]2CCC[C@H]1CC(=O)C2 the results were dFosB activator 5.
`CCCCCCC(=O)N/N=C/c1c(O)n(CCCC)c(=S)[nH]c1=O` gave dFosB activator -16, EBNA-1 inh 12, NALP3 yeast inh 44, NALP1 inh 20, ZTA counter -2 and PolyA inhibitor 0.
CCOC(=O)C1(CCc2ccccc2)CCN(Cc2cccc3c2OCO3)CC1 was read as dFosB activator -1, EBNA-1 inh 4, NALP3 yeast inh 24, NALP1 inh -3, ZTA counter -2 and PolyA inhibitor -4.
`CC1(C)C[C@H]2C=C(C=O)[C@]3(C=O)C[C@]3(C)[C@H]2C1` gave dFosB activator 2, EBNA-1 inh -8, NALP3 yeast inh 84*, NALP1 inh 108*, ZTA counter 12, PolyA inhibitor -15 and NALP3 confirm 63*.
Cc1ccc(Cl)cc1N1CCN(CCN)CC1 was read as dFosB activator 0, EBNA-1 inh 2, NALP3 yeast inh 59*, NALP1 inh 5, ZTA counter -16, PolyA inhibitor -42, NALP3 confirm 57*, Casp1-ASC yeast 58* and NALP3 yeast rt 67*.
`CCOP(=O)(NC(C)C)Oc1ccc(SC)c(C)c1` (stereo unspecified) gave dFosB activator -1.
For C[C@]12CCC(=O)C=C1C=CC1C2CC[C@]2(C)C(=O)CCC12 (stereo partly specified) the results were dFosB activator -17, NALP3 yeast inh 50* and NALP3 confirm 57*.
Screening COc1ccc2nc(NC3=NCCN3)sc2c1 returned dFosB activator -6, EBNA-1 inh 0, NALP3 yeast inh 95*, NALP1 inh 93*, ZTA counter -10, PolyA inhibitor -45 and NALP3 confirm -25.
`CC(=O)NC1=C(N2CC2C)C(=O)C(NC(C)=O)=C(N2CC2C)C1=O` (stereo unspecified) gave dFosB activator -1.
For C[C@]12CC[C@H](N)CC1=CCC1C2CC[C@@]2(C)C1CC[C@@H]2O (stereo partly specified) the results were dFosB activator -25, NALP3 yeast inh 56* and NALP3 confirm 56*.
Screening c1ccc(C(c2ccccc2)c2ccncc2)cc1 returned dFosB activator -5.
For C[C@]12CCC3C(CC[C@H]4C[C@@H](O)CC[C@]34C)C1CC[C@@H]2OC(=O)[C@H](N)CCCCN (stereo partly specified) the results were dFosB activator -45, NALP3 yeast inh 66* and NALP3 confirm 57*.
`CC(=O)OCC(=O)[C@H]1CC[C@H]2[C@@H]3CC[C@H]4C[C@H](O)CC[C@]4(C)[C@H]3C(=O)C[C@]12C` gave dFosB activator -1, EBNA-1 inh 10, NALP3 yeast inh 56*, ZTA counter 15, NALP3 confirm 71*, Casp1-ASC yeast 53* and NALP3 yeast rt 53*.
Screening C[C@]12CCC(=O)C=C1CCC1C2CC[C@@]2(C)C1CC[C@@H]2O (stereo partly specified) returned dFosB activator -8, NALP3 yeast inh 53* and NALP3 confirm 60*.
`Cc1cc(NC(=O)COC(=O)c2c(C)nn(Cc3ccccc3)c2C)no1` gave dFosB activator -2, EBNA-1 inh -5, NALP3 yeast inh 10, NALP1 inh -2, ZTA counter 8 and PolyA inhibitor -10.
For CCOC(=O)C1=Nc2ccccc2/C1=C\c1c(O)n(C)c(=O)n(C)c1=O the results were dFosB activator -15, EBNA-1 inh -3, NALP3 yeast inh 53*, NALP1 inh -4, ZTA counter -3, PolyA inhibitor 20 and NALP3 confirm 45.
Cc1ccc2c(C)c3ccc4ccccc4c3c[n+]2c1 was read as dFosB activator -56.
CCCCC(=O)N/N=C/c1c(O)n(CC)c(=S)[nH]c1=O was read as dFosB activator -6, EBNA-1 inh 7, NALP3 yeast inh -12, NALP1 inh 42, ZTA counter 36*, PolyA inhibitor -6, Zta DNA confirm -3 and EBNA1 counter -8.
O=C1C(=O)c2ccccc2-c2ccccc21 was read as dFosB activator -5, EBNA-1 inh 5, NALP3 yeast inh 28, NALP1 inh -19, ZTA counter 65*, PolyA inhibitor -17, Zta DNA confirm 68* and EBNA1 counter -8.
For CC12CCC3C(CC=C4CC(O)CCC43C)C1C/C(=C\N1CCCC1)C2=O (stereo unspecified) the results were NALP3 yeast inh 59*, NALP1 inh 27, PolyA inhibitor -6 and NALP3 confirm 43.
`Oc1c(Br)c(Br)c(Br)c(Br)c1Br` gave dFosB activator 5, NALP3 yeast inh 66*, ZTA counter 0, NALP3 confirm 71*, Casp1-ASC yeast 74* and NALP3 yeast rt 91*.
Screening C(=NC1CCCCC1)c1c[nH]c2ccccc12 returned dFosB activator 0.
